# Reference: article PMC4336329 (PLoS ONE, 2015)
# Out of some 310,000 compounds screened, about 2,200 (0.71%) showed an effect of 50% or more. Effects have a minus sign here. The list comes from a sample in which strong results are over-represented; it also holds similar structures and randomly drawn compounds.
# Target: human ether-à-go-go-related gene (hERG) potassium channel (human, UniProt Q12809)
# Experiment: primary screen, population patch clamp on CHO cells stably expressing hERG; higher = less effect of the substance
# Sequence of human ether-à-go-go-related gene (hERG) potassium channel (Q12809 whole entry, looked up): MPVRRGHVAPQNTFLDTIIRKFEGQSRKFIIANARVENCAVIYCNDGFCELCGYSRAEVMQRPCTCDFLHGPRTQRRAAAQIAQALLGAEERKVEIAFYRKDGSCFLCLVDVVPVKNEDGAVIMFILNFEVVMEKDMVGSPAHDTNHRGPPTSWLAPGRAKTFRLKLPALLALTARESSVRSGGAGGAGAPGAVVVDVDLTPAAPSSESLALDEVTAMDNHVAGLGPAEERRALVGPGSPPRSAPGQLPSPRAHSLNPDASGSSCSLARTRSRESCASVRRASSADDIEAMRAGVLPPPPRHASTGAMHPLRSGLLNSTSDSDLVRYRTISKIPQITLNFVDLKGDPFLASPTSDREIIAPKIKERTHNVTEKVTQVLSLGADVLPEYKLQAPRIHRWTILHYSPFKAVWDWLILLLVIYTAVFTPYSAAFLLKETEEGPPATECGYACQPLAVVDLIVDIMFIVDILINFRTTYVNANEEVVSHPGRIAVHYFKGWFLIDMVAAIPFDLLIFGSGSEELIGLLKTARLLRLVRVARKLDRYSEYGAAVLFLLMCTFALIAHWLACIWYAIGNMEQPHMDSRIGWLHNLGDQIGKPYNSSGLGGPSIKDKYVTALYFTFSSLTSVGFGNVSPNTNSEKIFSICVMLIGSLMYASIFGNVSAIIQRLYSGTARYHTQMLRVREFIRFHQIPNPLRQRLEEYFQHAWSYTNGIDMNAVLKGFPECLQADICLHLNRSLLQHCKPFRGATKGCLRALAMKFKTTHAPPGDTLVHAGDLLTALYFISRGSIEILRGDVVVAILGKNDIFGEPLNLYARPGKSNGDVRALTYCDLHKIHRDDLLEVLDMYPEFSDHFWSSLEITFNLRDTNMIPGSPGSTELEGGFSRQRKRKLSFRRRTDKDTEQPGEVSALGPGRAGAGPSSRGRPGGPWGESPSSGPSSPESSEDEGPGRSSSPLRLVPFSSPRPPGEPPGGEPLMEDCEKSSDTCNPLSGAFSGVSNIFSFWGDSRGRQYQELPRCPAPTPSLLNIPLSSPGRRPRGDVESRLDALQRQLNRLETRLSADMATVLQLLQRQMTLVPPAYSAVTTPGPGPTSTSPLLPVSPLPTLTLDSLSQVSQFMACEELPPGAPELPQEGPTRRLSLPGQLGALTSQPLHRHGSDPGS
row,Compound,"hERG current change (%, negative = inhibition) at 1uM"
1,CCn1c(CCc2ccccc2)nnc1SCC(N)=O,13.3%
2,Cc1nc2ccccc2nc(C)c1=NOCc1ccc(Cl)cc1Cl,0.014%
3,CC(=O)NC(=S)NNC(=O)C(c1ccccc1)c1ccccc1,15%
4,Br.CC(C)Cc1ccc(C2=CSC3=NCCN23)cc1,-60.9%
5,COc1cc(OC)cc(C(=O)NCCCN2CCN(CCCNC(=O)c3cc(OC)cc(OC)c3)CC2)c1,-18.8%
6,O=c1c2ccccc2ncn1-c1ccc2c(c1)OCCO2,2.75%
7,CCCCN(C(=O)COC(=O)c1ccc(C=O)cc1)c1c(N)n(CCC)c(=O)[nH]c1=O,11%
8,O=C(Nc1ccccc1SCC1CSc2nc3ccccc3c(=O)n21)c1cccc(Cl)c1 (stereo not drawn),-49.6%
9,Cc1ccc2nc(C)c3c(c2c1)N(c1ccc(F)cc1)CC3,-94.5%
10,Nc1ccc(-n2nnnc2-c2ccco2)cc1,11.1%
11,COc1ccc(C)cc1S(=O)(=O)N(C)CC(=O)N1CCC(C(N)=O)CC1,9.99%
12,O=C(NCCCn1ccnc1)/C(=C\c1cccs1)NC(=O)c1ccccc1,-19.1%
13,COC(=O)c1cc(S(=O)(=O)NCC2CCN(Cc3ccc(Cl)cc3)CC2)c[nH]1,-59.6%
14,COc1ccc(-n2c(O)c(/C=C3\C=Nc4ccc(Br)cc43)c(=O)[nH]c2=O)cc1,12%
15,Clc1cccc(CSc2nnc(-c3cccnc3)n2Cc2ccco2)c1,-61%
16,Cc1ccccc1N1C(=O)c2ccccc2NC1c1ccncc1 (stereo not drawn),13%
17,CCCCCCCCCCOC(=O)Cn1c(COc2ccccc2C)[n+](C)c2ccccc21.[Cl-],-18%
18,CCCN(CCC)CCCOC(=O)c1ccc(Cl)cc1Cl.Cl,-56.8%
19,Cc1oc(CN2CCOCC2)cc1C(=O)O,7.66%
20,CC1CCc2c(sc(NC(=O)COC(=O)c3ccccc3NCc3ccco3)c2C#N)C1 (stereo not drawn),12.9%
21,COc1ccc(NC(=O)CSc2n[nH]c(-c3ccccn3)n2)cc1,13%

row,Compound,"hERG current change (%, negative = inhibition) at 1uM"
1,O=C(CNC(=S)N(CCCN1CCOCC1)Cc1cccs1)NCc1ccccc1Cl,-35.5%
2,CN(C)S(=O)(=O)N1CCN(c2ccc([N+](=O)[O-])cc2)CC1,-60.5%
3,COc1ccc(C)cc1NC(=O)C(OC(=O)CNC(=O)c1ccc(Br)cc1)c1ccccc1 (stereo not drawn),11.1%
4,CCc1ccc(-c2nc(CN3CCC(C(=O)NCc4ccc(F)cc4)CC3)c(C)o2)cc1,-12.4%
5,N/C(=N\OC(=O)CC1CCCCC1)c1cccc([N+](=O)[O-])c1,13.7%
6,CCOC(=O)N1CCN(CC(=O)Nc2ccc(F)cc2)CC1,-73%
7,CNC(=S)N(CCc1c(C)[nH]c2ccc(C)cc12)Cc1ccco1,-2.69%
8,CCN(CC)CCCN(C(=O)c1ccc(OC)cc1)c1nc(-c2ccc(OC)cc2)cs1,-15.5%
9,Cc1cccc2cc(CN(Cc3ccc(F)cc3)C(=O)C(F)(F)F)c3nnnn3c12,30.5%
10,COc1ccc(/C=C/C(=O)NCCOc2ccc(C)cc2)cc1,10.5%
11,O=C(NCC1CCCN(Cc2cccc(OCCO)c2)C1)c1ccc(F)cc1 (stereo not drawn),2.83%
12,CCCOc1ccc(N2C(=O)CC(NCCNc3ccc([N+](=O)[O-])cn3)C2=O)cc1 (stereo not drawn),-57.8%
13,c1ccc2c(N3CCCC3)nc(-c3ccncc3)nc2c1,1.09%
14,COC(=O)[C@H]1C[C@H]1[C@@H](NC(=O)c1cccnc1)c1ccccc1,11.4%
15,O=c1nc2ccccc2c2n1CC(CN1CCN(c3ccc(F)cc3)CC1)N2 (stereo not drawn),-65.6%
16,COCCCNC(=O)c1ccc2c(c1)OCO2,-2.46%
17,C=CCOn1c(C)c(C(C)=O)c2c3nonc3ccc21,13.1%
18,COc1ccc(C(=O)C2CCCN(Cc3cnc(C)s3)C2)cc1OC (stereo not drawn),2.68%
19,N/C(Cc1ccc([N+](=O)[O-])cc1)=N\OC(=O)c1ccc2ccccc2c1,4.74%
20,COCC(=O)N1CCCC(C(=O)c2ccc(-c3ccccc3)cc2)C1 (stereo not drawn),0.927%
21,CCOC(=O)C1CCCN(Cc2ccc(OC)cc2OC)C1 (stereo not drawn),-13.6%

row,Compound,"hERG current change (%, negative = inhibition) at 1uM"
1,COc1ccc2c(c1)c(C(=O)C(C)N1CCCCC1)c(C)n2C (stereo not drawn),16.9%
2,CCOC(=O)c1c(CN(CC)CC)oc2ccc(OC)cc12,-25.8%
3,CCN1CCc2c(sc3c2c(NCc2ccco2)nc2nnnn23)C1,-69.3%
4,COc1ccccc1NC(=O)CN1CCN(CC(=O)Nc2ccc3c(c2)OCO3)CC1,-67.3%
5,COCC(=O)N1CCN(c2ccc([N+](=O)[O-])cc2)CC1,-31.5%
6,CCCCNCC(O)(c1ccc(Cl)cc1)c1ccc(Cl)cc1,-5.39%
7,CCCOc1ccc(N2CC(C(=O)NC3=NCCS3)CC2=O)cc1 (stereo not drawn),-26%
8,COc1ccc(CN2CCCC(C(=O)c3ccc(Cl)cc3)C2)c(OC)c1 (stereo not drawn),-53.6%
9,O=C(CCS(=O)(=O)Cc1ccccc1)N1CCN(c2ccccc2)CC1,-5.53%
10,O=C(Nc1ccc2oc(-c3ccccc3F)nc2c1)c1ccc2c(c1)OCCO2,3.14%
11,O=C(CN1CCN(C/C=C/c2ccccc2)CC1)Nc1ccccc1C(=O)NC1CC1,-88.8%
12,OCC1(Cc2cccc(C(F)(F)F)c2)CCN(Cc2cc(F)cc(F)c2)CC1,4.2%
13,Cc1cc(C)cc(NC(=O)C(c2ccccc2)N2CCCC2)c1 (stereo not drawn),12.6%
14,O=C(CN1CCCCC1)Nc1ccccc1-c1ccccc1,14.4%
15,COc1ccc(CSC2=NCCN2)cc1Cl.Cl,-7.52%
16,CC(C)[C@@H](C(=O)NC1CCN(Cc2ccccc2)CC1)N1C(=O)N2CCc3c([nH]c4ccccc34)[C@@]2(C)C1=O,-4.75%
17,Cc1cc(C(=O)NC2CCCCCCC2)ccc1[N+](=O)[O-],13.3%
18,O=C(NCCCN1CCCC1)Nc1ccccc1[N+](=O)[O-],14.8%
19,Brc1ccc(NC(c2ccccc2)c2ccncc2)cc1.Cl (stereo not drawn),17.3%
20,CCN1CCC(n2nccc2NC(=O)c2ccccc2Cl)CC1,10.5%
21,CC(=O)N1CCN(c2ccnc3cc(Cl)ccc23)CC1,-23.2%

row,Compound,"hERG current change (%, negative = inhibition) at 1uM"
1,COc1ccc(C)cc1S(=O)(=O)N(CC(=O)N1CCOCC1)c1cc(C)cc(C)c1,-52%
2,Cc1ccc(NC(=O)COC(=O)Cn2cnc3c2c(=O)n(C)c(=O)n3C)c(Cl)c1,13.3%
3,CN(C)C(=O)/C(=C/c1ccc(-c2cccc([N+](=O)[O-])c2)o1)NC(=O)c1ccccc1,5.68%
4,CSc1nnc(Cc2sc(-c3ccccc3)nc2-c2ccccc2)o1,12.1%
5,COc1cc(C(CCN2CCOCC2)c2c(OC)cc(OC)c3c(C)cc(=O)oc23)cc(OC)c1OC (stereo not drawn),-70.3%
6,Cn1nnnc1SCC(=O)NC(C)(C)C,7.36%
7,COc1cc(OC)c2ccc(=O)oc2c1C(CCN1CCCC1)c1ccc2c(c1)OCO2 (stereo not drawn),-7.33%
8,Fc1cccc(CCN2C(=S)NC[C@@H]2CC2CCCCC2)c1,8.53%
9,CC(C)n1c(=N)c(C(=O)NCCc2ccccc2)cc2c(=O)n3ccccc3nc21,-78.6%
10,Cc1cc(=O)n(C)c(=O)n1CCCCCCOc1ccc([N+](=O)[O-])cc1,-11.1%
11,COc1ccc(CCNC(=O)CCn2c(=O)c3ccccc3n(CC(=O)NCC3CCCO3)c2=O)cc1OC (stereo not drawn),9.7%
12,COc1ccc(NC(=O)COc2ccc(C)cc2)c([N+](=O)[O-])c1,8.91%
13,O=C1N(Cc2cccnc2)C[C@@H]2C[C@@H](c3cccc(OC4CCCC4)c3)N3CCC[C@@]123,-53.3%
14,COC(=O)c1ccccc1Nc1ccnc(Cl)n1,-6.9%
15,CCN(C(=O)c1cc2c(=O)n3ccccc3nc2n1CCCOC)C1CCCCC1,2.38%
16,OCC1(CCc2ccccc2)CCN(Cc2cc(Cl)ccc2O)CC1,-5.01%
17,O=C(N/C(=C\c1ccc([N+](=O)[O-])cc1)C(=O)N1CCCCC1)c1ccc(Br)o1,-53.4%
18,FC(F)(F)c1cccc(N2CCN(C(=S)NCC3CCCO3)CC2)c1 (stereo not drawn),4.59%
19,COCC(=O)N1CCC(Oc2ccc(C(=O)NCc3cnc(C)cn3)cc2)CC1,13%
20,CCOC(=O)C(CC)Sc1nc2c(c(=O)[nH]c(=O)n2C)n1C/C=C(/C)Cl (stereo not drawn),-56.9%
21,Cc1ccc(OCC(O)Cn2c(=N)n(CCN3CCCCC3)c3ccccc32)cc1.Cl (stereo not drawn),-30.1%
